This is an account of results in the supplement of paper PMC8047044.

“And” between values parts separate entries of the source, which are not always exact repeats. Identical values can stand only once. Counter-ions that a name gives are not always drawn.

For the first test, the system named is Neuro-2a. Briefly: neurite formation score, plate-normalized to DMSO control mean 5.04 (score (0-8 scale)); higher = more or longer neurites. Conditions: 1 µM. The method, then:
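Neuro-2a mouse neuroblastoma cells in PLL-coated 96-well plates were pre-treated for 1 h in DMEM(+) with each kinase inhibitor at 1 µM, then switched to serum-free DMEM(-) with inhibitor to induce neurite outgrowth and fixed about 2-3 h later. Three blinded observers scored neurite formation from 0 (no neurites) to 8 (long neurites on almost all cells).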
Consider `CN1CC[C@H](c2c(O)cc(O)c3c(=O)cc(-c4ccccc4Cl)oc23)[C@H](O)C1` [Flavopiridol hydrochloride], for which the neurite formation score is 4.47.
`CN1CCC(CNc2ccc3ncc(-c4cccc(OC(F)(F)F)c4)n3n2)CC1` [SGI-1776 free base]: the neurite formation score came to 5.69.
In the case of `NC(=O)Nc1sc(-c2ccc(F)cc2)cc1C(N)=O`, the neurite formation score is 4.36.
With `Cc1ncc(CCCN(C)C)cc1Nc1ncc2c(n1)-c1ccc(C(F)(F)F)cc1NC(=S)C2`, the neurite formation score turned out to be 5.29.
In turn, `Brc1c(Br)c(Br)c2n[nH]nc2c1Br` yielded a neurite formation score of 5.47.
With `O=C(Cc1ccc(-c2ccc(OCCN3CCOCC3)cc2)cn1)NCc1ccccc1` [KX2-391 dihydrochloride], the neurite formation score turned out to be 0.692.
Compound `CCn1c2ccccc2c2cc(Nc3ccnc(NCCCN4CCOCC4)n3)ccc21` gave a neurite formation score of 3.54.
On the same count and under the same terms, the figure for `O=C(NCc1ccccc1)c1csc(Nc2ccncn2)n1` [Thiazovivin] is 4.57; for `COc1cc2c(c(OC)c1OC)-c1c(cc3c(c1OC)OCO3)CC(C)C(C)C2` (centres undefined) [Schizandrin B] it is 4.88; for `COc1ccc(CNc2nc(N(CCO)CCO)nc3c2ncn3C(C)C)cc1` it is 5.57.
The compound `COc1cc2nccc(Oc3ccc(NC(=O)C4(C(=O)Nc5ccc(F)cc5)CC4)cc3)c2cc1OC` [Cabozantinib malate (XL184)] yielded a neurite formation score of 2.29.
With `O=C(Nc1ccc(-c2ccnc(Nc3ccc(N4CCOCC4)cc3)n2)cc1)C1CCCN1` (centres undefined), the neurite formation score turned out to be 4.02.
With `CS(=O)(=O)c1ccc(-c2cnc(N)c(C(=O)Nc3ccccc3)n2)cc1`, the neurite formation score amounted to 4.24.
Regarding `CN(c1ccccc1CNc1nc(Nc2ccc3c(c2)CC(=O)N3)ncc1C(F)(F)F)S(C)(=O)=O`, the neurite formation score amounted to 4.29.
The same measure, in the same setting: the figure for `COc1cc2c(Nc3ccc(NC(=O)c4ccccc4)cc3)ncnc2cc1OCCCN1CCOCC1` is 3.69; for `CCCCCCCCc1ccc(CCC(N)(CO)CO)cc1` [Fingolimod (FTY720)] it is 3.63.
In turn, `NCC(=O)Nc1ccc(-n2nc(C(F)(F)F)cc2-c2ccc3c(ccc4ccccc43)c2)cc1` registered a neurite formation score of 5.57.

A further test concerns Neuro-2a. The test is described as above. Conditions: 0.1 µM. How it is done:
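Neuro-2a mouse neuroblastoma cells in PLL-coated 96-well plates were pre-treated for 1 h in DMEM(+) with each kinase inhibitor at 0.1 µM, then switched to serum-free DMEM(-) with inhibitor to induce neurite outgrowth and fixed about 2-3 h later. Three blinded observers scored neurite formation from 0 (no neurites) to 8 (long neurites on almost all cells).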
In turn, `Fc1cc(-c2cccc3ncc(-c4cnn(C5CCNCC5)c4)nc23)cc(F)c1CN1CCOCC1` displayed a neurite formation score of 4.09.
In turn, `CN1CC[C@H](c2c(O)cc(O)c3c(=O)cc(-c4ccccc4Cl)oc23)[C@H](O)C1` [Flavopiridol hydrochloride] showed a neurite formation score of 3.76.
For the compound `CN1CCN(c2ccc(C(=O)Nc3n[nH]c4ccc(Cc5cc(F)cc(F)c5)cc34)c(NC3CCOCC3)c2)CC1` [Entrectinib], the neurite formation score stood at 0.751.
The compound `CN1CCC(CNc2ccc3ncc(-c4cccc(OC(F)(F)F)c4)n3n2)CC1` [SGI-1776 free base] yielded a neurite formation score of 5.25.
On to `CC(C)(CCCCCC(O)CCCCCC(C)(C)C(=O)O)C(=O)O`, for which the neurite formation score worked out at 0.0903.
`NC(=O)Nc1sc(-c2ccc(F)cc2)cc1C(N)=O` showed a neurite formation score of 4.58.
Regarding `FC(F)(F)c1ccc(CNc2ccc(Cc3c[nH]c4ncc(Cl)cc34)cn2)cn1` [Pexidartinib (PLX3397)], the neurite formation score was 5.42.
For `c1cc(-c2cnn3cc(-c4ccc(N5CCNCC5)cc4)cnc23)c2cccnc2c1`, the neurite formation score amounted to 4.75.
Still for that read-out and setting: the figure for `O=c1cc(N2CCOCC2)oc2c(-c3ccccc3)cccc12` is 4.21; for `CNC(=O)c1ccccc1Sc1ccc2c(/C=C/c3ccccn3)n[nH]c2c1` it is 4.54; for `CNC(=O)c1cc(Oc2ccc(NC(=O)Nc3cc(C(C)(C)C)nn3-c3ccc4ncccc4c3)c(F)c2)ccn1` [DCC-2036 (Rebastinib)] it is 3.92.
The compound `NC1(C(=O)N[C@@H](CCO)c2ccc(Cl)cc2)CCN(c2ncnc3[nH]ccc23)CC1` displayed a neurite formation score of 5.38.
Compound `Cc1ncc(CCCN(C)C)cc1Nc1ncc2c(n1)-c1ccc(C(F)(F)F)cc1NC(=S)C2` showed a neurite formation score of 4.92.
Regarding `Cc1nc(Nc2n[nH]c3c2CN(C(=O)N[C@H](CN(C)C)c2ccccc2)C3(C)C)c2sccc2n1`, the neurite formation score turned out to be 4.92.
On the same count and under the same terms, the figure for `Brc1c(Br)c(Br)c2n[nH]nc2c1Br` is 5.09; for `O=C(Cc1ccc(-c2ccc(OCCN3CCOCC3)cc2)cn1)NCc1ccccc1` [KX2-391 dihydrochloride] it is 0.584; for `CCn1c2ccccc2c2cc(Nc3ccnc(NCCCN4CCOCC4)n3)ccc21` it is 3.42.
In turn, `O=C(NCc1ccccc1)c1csc(Nc2ccncn2)n1` [Thiazovivin] returned a neurite formation score of 4.88.
`COc1cc2c(c(OC)c1OC)-c1c(cc3c(c1OC)OCO3)CC(C)C(C)C2` (centres undefined) [Schizandrin B] showed a neurite formation score of 5.08.
With `COc1ccc(CNc2nc(N(CCO)CCO)nc3c2ncn3C(C)C)cc1`, the neurite formation score was 4.04.
For the compound `C[C@@H]1CCN(C(=O)CC#N)C[C@@H]1N(C)c1ncnc2[nH]ccc12`, the neurite formation score is 3.92 and 5.58.
`COc1cc2nccc(Oc3ccc(NC(=O)C4(C(=O)Nc5ccc(F)cc5)CC4)cc3)c2cc1OC` [Cabozantinib malate (XL184)] yielded a neurite formation score of 4.92.
Take `O=C(Nc1ccc(-c2ccnc(Nc3ccc(N4CCOCC4)cc3)n2)cc1)C1CCCN1` (centres undefined): the neurite formation score is 4.92.
The compound `CN1CCN(c2ccc3nc(-c4c(N)c5c(F)cccc5[nH]c4=O)[nH]c3c2)CC1` [Dovitinib (TKI-258, CHIR-258)] displayed a neurite formation score of 4.08.
Consider `CC(C)c1cc(CNc2nc(Nc3cc(C4CC4)[nH]n3)cc(N3CCN(C)CC3)n2)on1`, for which the neurite formation score was found to be 4.92.
The same measure, in the same setting: in the case of `O=c1ncn2nc(Sc3ccc(F)cc3F)ccc2c1-c1c(Cl)cccc1Cl` it was 4.92.
Compound `CS(=O)(=O)c1ccc(-c2cnc(N)c(C(=O)Nc3ccccc3)n2)cc1` returned a neurite formation score of 3.04.
On the same count and under the same terms, in the case of `CN(c1ccccc1CNc1nc(Nc2ccc3c(c2)CC(=O)N3)ncc1C(F)(F)F)S(C)(=O)=O` it was 3.58; in that of `COc1cc(Nc2nc3ccccc3nc2NS(=O)(=O)c2ccc(NC(=O)c3ccc(C)c(OC)c3)cc2)cc(OC)c1`, 4.21.
Still for that read-out and setting: in the case of `COc1cc2c(Nc3ccc(NC(=O)c4ccccc4)cc3)ncnc2cc1OCCCN1CCOCC1` it was 4.58; in that of `NC(=O)c1ccc(N(C(N)=O)c2c(F)cccc2F)nc1-c1ccc(F)cc1F`, 4.58.
`CCCCCCCCc1ccc(CCC(N)(CO)CO)cc1` [Fingolimod (FTY720)]: the neurite formation score worked out at 4.25.
In turn, `CCCNC(=O)Nc1ccc(Oc2ncnc3cc(OC)c(OC)cc23)cc1Cl` came in with a neurite formation score of 5.54.
In turn, `C=CC(=O)Nc1ccc2ncnc(Nc3ccc(OCc4cccc(F)c4)c(Cl)c3)c2c1` had a neurite formation score of 4.21.
The same measure, in the same setting: the figure for `Cc1cc(C)c(/C=C2\C(=O)Nc3ccccc32)[nH]1` is 5.25; for `O=C(/C=C/c1ccc(O)c(O)c1)c1ccc(O)cc1O` [Butein] it is 4.38.
As to `NCC(=O)Nc1ccc(-n2nc(C(F)(F)F)cc2-c2ccc3c(ccc4ccccc43)c2)cc1`, the neurite formation score was 5.04.
